DAX1 inh-1 – DAX1 (NR0B1) inhibitors on StAR promoter, primary screen, cell-based, luminescence, SF-1 (NR5A1), full-length DAX-1; HEK293T StAR-luciferase reporter, SF-1/DAX-1 repression relief; inhibition, % at 6.8 µM; 370,000 compounds, 1.1% hits; AID 652010, 2013;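 active = inhibition above the mean over all tested compounds plus 3 SD, cut at about 3.6% in these data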;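 also: 0% = DAX-1 cells with DMSO and 100% = cells lacking DAX-1 with DMSO; higher inhibition means more luminescence from relief of DAX-1 repression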
hcDAF12 agonist – H. contortus DAF-12 nuclear receptor activators, primary screen, cell-based, luminescence, HEK293, lit1-tk-luc reporter. HEK293 hcDAF-12 lit1-tk-luc reporter; 0% DMSO, 100% Δ7-dafachronic acid. activation, % at 6.8 µM. 370,000 compounds, 1.4% hits;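 active = activation above the mean of all tested compounds plus 3 SD, cut at about 5.5% in these data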;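 also: 100% = response to 3 µM Δ7-dafachronic acid high control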
ssDAF-12 act – S. stercoralis DAF-12 nuclear receptor activators, primary screen, cell-based, luminescence, HEK293, GRIP1 co-expression, lit1-tk-luc; Nuclear hormone receptor DAF-12 (Strongyloides stercoralis); HEK293 ssDAF-12/GRIP1 lit1-tk-luc reporter; % of 3 µM dafachronic acid response; activation, % at 6.8 µM; 370,000 compounds, 1% hits; AID 652126, 2013;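 active = activation above the mean over all tested compounds plus 3 SD, cut at about 0.9% in these data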;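 also: 0% = DMSO-only wells and 100% = 3 µM delta7-dafachronic acid wells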
DAX1 inh-2 – DAX1 (NR0B1) inhibitors, primary screen, cell-based, HEK293, Gal4-DAX1, luciferase luminescence. Nuclear receptor subfamily 0 group B member 1 (Homo sapiens), P51843. HEK293 Gal4-DAX1 luciferase reporter. inhibition, % at 6.75 µM. 340,000 compounds, 0.99% hits. AID 504766, 2011;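 active = inhibition above the mean over all tested compounds plus 3 SD, cut at about 4.2% in these data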;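 also: 0% = DAX1-transfected cells with DMSO and 100% = empty-vector control cells with DMSO; inhibition shows as a rise in luminescence from relieved DAX1 repression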
Target sequence (P51843 207-470 limits assumed): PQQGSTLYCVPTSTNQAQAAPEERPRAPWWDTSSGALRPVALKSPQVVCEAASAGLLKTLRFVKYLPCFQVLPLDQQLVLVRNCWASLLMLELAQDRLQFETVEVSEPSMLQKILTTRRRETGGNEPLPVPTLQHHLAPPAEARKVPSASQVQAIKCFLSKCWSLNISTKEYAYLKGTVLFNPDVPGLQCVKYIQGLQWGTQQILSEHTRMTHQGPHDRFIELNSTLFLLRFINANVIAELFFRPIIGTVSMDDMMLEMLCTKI
hgDAF12 agonist – H. glycines DAF-12 receptor agonists, primary screen, cell-based, luminescence, HEK293, GAL4 fusion, UAS-luciferase; HEK293 GAL4-hgDAF12 UAS-luciferase reporter, agonist luminescence; normalized to butyrate control; activation, % at 6.8 µM; 370,000 compounds, 1.8% hits; AID 687014, 2013;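 active = activation above a cutoff set at the mean of all screened compounds plus 3 SD, cut at about 10% in these data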;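 also: 0% = DMSO wells and 100% = sodium butyrate wells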
Starred values were filed as active, the others as inactive; · = not tested or not shown. Only some compounds are listed: those with a hit (about 4.1% of all), similar ones and a draw of the others.

SMILES	DAX1 inh-1	hcDAF12 agonist	ssDAF-12 act	DAX1 inh-2	hgDAF12 agonist
Cc1[nH]c2ccccc2c1CC(=O)Nc1ccc(Nc2cccnc2)c(-c2ccc(-c3ccccc3)cc2F)c1	-1	1	0	·	1
C=C(CO)C1Cc2cc(C(C)=O)ccc2O1 (stereo unspecified)	-1	0	-1	4.3*	0
O=C(Nc1ccccc1)Nc1ccc(F)cc1F	1	0	-1	0	3
O=[N+]([O-])c1ccc(/C=N/N2CCCCC2)cc1	1	4	0	4.4*	6
CCN(CC)C(=O)CC[C@@H]1CC[C@]2(CCCN(C(=O)c3ccccc3)C2)O1	1	-1	-1	·	-2
COc1ccccc1-c1cccc2[nH]c3c(c12)CCN1C(=O)[C@H]2[C@H](C)ON(C)[C@H]2C[C@@H]31	1	-2	-1	·	-1
O=C(Nc1ccccc1[N+](=O)[O-])C1COc2ccccc2O1 (stereo unspecified)	2	5	0	8.7*	7
N#Cc1c2c(c(Nc3ccccc3)n3c1nc1ccccc13)CCC2	0	0	-1	0	1
Cc1csc(NC(=O)/C=C/c2ccc3c(c2)OCO3)n1	4.6*	4	1.1*	-2	15*
CC(=O)Nc1nnc(-c2ccc3c(c2)CCCC3)o1	3.8*	2	0	1	11*
CC(C)OCCCNC(=S)NNC(=O)c1ccc(Cl)c(Cl)c1	1	0	-1	-1	11*
COCCn1c(C)cc(/C=C(\C#N)C(=O)OCC(=O)Nc2ccc(S(N)(=O)=O)cc2)c1C	-1	6.4*	0	5.0*	8
NS(=O)(=O)c1ccc(NCC2COc3ccccc3O2)c([N+](=O)[O-])c1 (stereo unspecified)	0	4	0	0	11*
CS(=O)(=O)N1CCCCC1c1cc(C(=O)Nc2cccc(C#N)c2)no1 (stereo unspecified)	2	-2	-1	·	4
COc1cc(OC)c(NC(=O)c2ccccc2F)cc1Cl	1	5	0	1	2
O=C(N/N=C/c1ccc(OC(F)F)cc1)C1=COCCO1	4.1*	4	0	4.9*	11*
CCCN1C=CC(=CC=C(C#N)C#N)C=C1	1	2	-1	-1	0
CCOC(=O)C1=CCN(S(=O)(=O)c2ccc(Br)cc2)C1c1ccc(Br)cc1 (stereo unspecified)	-1	1	-1	·	0
C=CCN(CC#CC1=CCCCC1)Cc1ccccc1	0	-2	-1	·	2
c1ccc(NN=C2c3ccccc3-c3ccccc32)cc1	0	5.7*	1	0	2
O=C(N[C@H](C(=O)N1CCC[C@H]1C(=O)NC1CCCC1)C1CCCCC1)C1CCCC1	0	-1	-1	·	1
CCn1nnc(NC(=O)c2ccccc2Br)n1	1	5	1.0*	2	6
CC(C)[C@H](NC(=O)c1ccco1)C(=O)N1CCC[C@H]1C(=O)NCc1ccccc1	2	3	-1	·	0
CCCCCn1cnc2sc(CC)cc2c1=O	3	1	-1	0	12*
CN(C)c1ccc(/C=C/c2cccc[n+]2[O-])cc1	1	6.3*	-1	·	5
SMILES	DAX1 inh-1	hcDAF12 agonist	ssDAF-12 act	DAX1 inh-2	hgDAF12 agonist
CCCC(=O)Nc1ccc2c(c1)c1ccccc1n2CC	-1	-3	-1	1	-2
O=C(Nc1ccccc1)Nc1ncc([N+](=O)[O-])s1	3.7*	5	0	-2	5
S=C(SCc1nc(-c2ccc(Cl)cc2)no1)N1CCSCC1	0	4	0	·	1
O=C(N[C@H](C(=O)N1CCC[C@H]1C(=O)NC1CCCC1)c1ccccc1)c1ccc(Cl)c(Cl)c1	0	1	0	·	-3
Cc1ccc(Nc2nnc(SC3CCOC3=O)s2)cc1 (stereo unspecified)	0	-2	-2	1	2
CCOc1ccc(C2Oc3nc(SC)nnc3-c3ccccc3N2C(C)=O)cc1OC (stereo unspecified)	0	-2	-1	6.0*	-1
O=C(COC(=O)c1ccc2ccccc2n1)c1ccccc1	0	4	1.3*	0	1
Cc1cccc(OCC(=O)Nc2ccc3c(c2)nc(CCN2CCN(C)CC2)n3C)c1	0	-1	-1	4.9*	0
COC(=O)C1CN(CC(C)C)CCS(=O)(=O)N1Cc1ccc(OC)cc1 (stereo unspecified)	1	2	-1	·	1
COCC(=O)N1CC[C@H]2[C@@H]1c1cc(-c3cccc(OC)c3)ccc1N(C)[C@H]2CO	-1	-2	-2	·	-3
CCOC(=O)c1c(C)oc2cc(Cl)c(O)c(CN(C)C)c12	1	-2	-1	-1	13*
COc1ccccc1OCC(=O)Nc1ccncc1	0	-1	0	0	-2
O=C1c2oc3ccccc3c(=O)c2C(c2ccc(O)cc2)N1c1nccs1 (stereo unspecified)	0	0	-1	6.1*	-3
O=C(Cn1cnc2ccccc2c1=O)N1CCN(c2ccc(F)cc2)CC1	0	-2	-1	0	1
Cc1cc(NC(=O)CSc2n[nH]c(N)n2)no1	4.3*	0	-1	0	0
CCCOc1ccc(N2C(=O)CC(N3CCN(c4ccc([N+](=O)[O-])cc4)CC3)C2=O)cc1 (stereo unspecified)	-1	-4	-2	5.2*	-2
CCOC(=O)c1cc(-c2ccccc2)n(CCC(=O)O)c1C	-1	-2	-1	4.4*	5
O=C(NCC1COCCO1)C1CCN(S(=O)(=O)c2ccc(Br)s2)CC1 (stereo unspecified)	-1	-2	-1	·	-1
COc1ccc(N2C(=O)[C@H]3[C@@H](C2=O)C2c4ccccc4C=NN2[C@H]3C(=O)C(C)(C)C)cc1 (stereo partly specified)	0	-1	-2	5.6*	0
Cc1ccc(Nc2nc(CSc3n[nH]c(N)n3)cs2)cc1	2	5	1	0	12*
O=C(CSc1nnc(-c2cccnc2)n1-c1ccccc1)Nc1ccc(OCc2ccccc2)cc1	-4	-1	-2	·	-2
COCCCNC(=O)C[C@H]1C[C@@]2(C(=O)OC)C(=C[C@H](C3CCCC3)O[C@@H]2C)N(Cc2ccco2)C1=O	-1	-2	-1	·	0
O=C(Nc1nc2c(s1)CN(Cc1ccccc1)CC2)C1CCCC1	0	-1	0	0	3
O=c1c2ccccc2sn1-c1ccc(S(=O)(=O)N2CCCCC2)cc1	0	0	1.1*	-1	2

Assay outcomes: PubChem BioAssay, The Scripps Research Institute Molecular Screening Center
